Results published in PubChem BioAssay (NCATS).
Inconclusive results are not listed. Unmarked numbers belong to inactive results. The source made the active and inactive calls. Calls follow the shape of the full dose curve.

test: A High-Content qHTS Against Drug Library for the Identification of Small Molecules that Inhibit DYT1 Early Onset Primary Dystonia-Associated Cell Pathology (AID 1645839); details: HEK293 Flp-In EGFP-delE TorsinA, punctate imaging, 48 h; series mostly up to 46.1 µM; % pathology change, negative = correction: at the top concentration
Text: Nicole Calakos M.D., Ph.D.
Duke University School of Medicine, Durham, NC
In DYT1 dystonia due to delGAG in the TOR1A gene, there is a robust and widely replicated finding of TorsinA protein mislocalization caused when the mutant protein is in excess of the wildtype protein (1-7). Stable HEK293 cell lines were created that replicate this phenomenon. Inducible expression of an EGFP-hu delE TorsinA encoding cDNA causes pronounced punctate cellular distribution. […] This phenotypic difference in EGFP-huTorsinA fusion protein distribution serves as an indicator of cell pathology. […] RNAi screen results with the assay were validated in DYT1 patient cell phenotypes, intersected with a known dystonia gene, and led to discovery of new human genetic dystonia associations.
The bioassay described herein is a high-content image screen with two readouts. The "%pathology" readout is the primary qHTS data channel, while the "cellcount" is the counterscreen qHTS channel. Desired active compounds are those that show inhibition in %pathology channel but no activity or minimal toxicity in cellcount readout.
1. Kustedjo, K., Bracey, M.H., and Cravatt, B.F. (2000). […] J. Biol. Chem. 275, 27933 - 27939.
2. Bragg, D.C., Kaufman, C.A., Kock, N., and Breakefield, X.O. (2004). Inhibition of N-linked glycosylation prevents inclusion formation by the dystonia-related mutant form of torsinA. Mol. Cell. Neurosci. 27, 417 - 426.
3. Gonzalez-Alegre, P., and Paulson, H.L. (2004). Aberrant Cellular Behavior of Mutant TorsinA Implicates Nuclear Envelope Dysfunction in DYT1 Dystonia. J. Neurosci. 24, 2593 - 2601.
4. Goodchild, R.E., and Dauer, W.T. (2004). Mislocalization to the nuclear envelope: an effect of the dystonia-causing torsinA mutation. Proc. Natl. Acad. Sci. U. S. A. 101, 847 - 852.
5. Kock, N., Allchorne, A.J., Sena-Esteves, M., Woolf, C.J., and Breakefield, X.O. (2006). RNAi blocks DYT1 mutant torsinA inclusions in neurons. Neurosci. Lett. 395, 201 - 205.
6. Hewett, J.W., Nery, F.C., Niland, B., Ge, P., Tan, P., Hadwiger, P., Tannous, B.A., Sah, D.W.Y., and Breakefield, X.O. (2008). siRNA knock-down of mutant torsinA restores processing through secretory pathway in DYT1 dystonia cells. Hum. Mol. Genet. 17, 1436 - 1445.
7. Calakos, N., Patel, V.D., Gottron, M., Wang, G., Tran-Viet, K.N., Brewington, D., Beyer, J.L., Steffens, D.C., Krishnan, R.R., and Zuchner, S. (2010). Functional evidence implicating a novel TOR1A mutation in idiopathic, late-onset focal dystonia. J. Med. Genet. 47, 646 - 650.
8. Rittiner* JE, Caffall* ZF, Hernandez-Martinez R, Sanderson SM, Pearson JL, Tsukayama KK, Liu AY, Xiao C, Tracy S, Shipman MK, Hickey P, Johnson J, Scott B, Stacy M, Saunders-Pullman R, Bressman S, Simonyan K, Sharma N, Ozelius LJ, Cirulli ET, Calakos N. Functional Genomic Analyses of Mendelian and Sporadic Disease Identify Impaired eIF2alpha Signaling as a Generalizable Mechanism for Dystonia. Neuron. 2016 Dec 21;92(6):1238-1251. doi: 10.1016/j.neuron.2016.11.012. Epub 2016 Dec 8. PMID: 27939583; PMCID: PMC5320521.
High-content, High-throughput Drug Screening Assay
The TorsinA mislocalization assay was modified from the previously published assay to accommodate compound testing in 1536 well format.1 Briefly, Flp-In T-REx 293 cells from Invitrogen in which a single copy of a cDNA is recombined into a specific genomic locus was used to create tetracycline-inducible expression of cDNA encoding either EGFP-hTOR1A (WT) or EGFP-delE hTOR1A (DYT1). WT and DYT1 cells were diluted to a concentration of 2 x 10^5 cells/mL in reduced serum media (DMEM High Glucose containing 1% tetracycline-tested FBS, 2 mM L-Glutamine, and 1% Penicillin/Streptomycin). 4 µl of WT cells and 4 µl of DTY1 cells were added to column 1 and columns 2-48, respectively, of a poly-D-lysine-coated, low base, black, clear bottom 1536 well plate (Corning, Corning, NY) using the BioRAPTR FRD Microfluidic Workstation (Beckman Coulter, Indianapolis, IN). The final cell number was 800 cells/well. […]
Potency is read from the fitted curve at half-maximal effect.

Compound | % pathology change, negative = correction | Potency
CCCCCC1Nc2cc(C(F)(F)F)c(S(N)(=O)=O)cc2S(=O)(=O)N1 (stereo not given) | -5.24% | –
Cc1ncc([N+](=O)[O-])n1C | 6.87% | –
O=C(c1ccco1)N1CCNCC1 | 17.3% | –
O=C1OC2(c3ccccc31)c1cc(I)c(O)c(I)c1Oc1c2cc(I)c(O)c1I | -3.82% | –
OCCc1ccccc1 | 6.01% | –
COc1ccc2c(c1)CCCC2=O | 16.5% | –
CN1Cc2cc(C(=O)N3CCC(C4CCNCC4)CC3)ccc2N[C@@H](CC(=O)O)C1=O | 11.8% | –
COC(=O)/C=C\C(=O)OC | 2.57% | –
C1N2CN3CN1CN(C2)C3 | 3.37% | –
OC1(c2ccc(Cl)cc2)CCNCC1 | -10.1% | –
CN1[C@@H]2CC[C@H]1CC(NC(=O)n1c(=O)[nH]c3ccccc31)C2 (stereo not given in full) | 0.753% | –
N#CSCC(=O)O | 6.25% | –
CCCCCCCCCCCCCCCC[N+](C)(C)Cc1ccccc1 | – | 22.4 µM (active)
CCCCCC[C@@H](CCC)C(=O)O | 8.52% | –
O=C(CCCl)NCCc1ccccc1 | 10.4% | –
COc1cc(C=O)ccc1O | -3.46% | –
Nc1ccc2c(c1)CN1C(=O)c3ccccc3C1=N2 | -18.8% [at 19.1 µM] | –
CC(C)C(C)(C)C(C)(C)C(C)(C)S | 13% [at 91.7 µM] | –
CC(C)OP(=O)(CP(=O)(OC(C)C)OC(C)C)OC(C)C | 13.8% | –
O=C(c1ccccc1)c1ccccc1 | 8.18% | –

Compound | % pathology change, negative = correction | Potency
NC(=O)C1(N2CCCCC2)CCN(CCCN2c3ccccc3CCc3ccc(Cl)cc32)CC1 | – | 3.98 µM (active)
CCS(=O)(=O)c1ccc(OC)c(C(=O)OC)c1 | 6.43% | –
COCCc1ccccn1 | 2.52% | –
Cc1oc(=O)oc1COC(=O)[C@@H]1N2C(=O)[C@@H](NC(=O)[C@H](N)c3ccccc3)[C@H]2SC1(C)C | 9.07% | –
CC[N+]1(CC)CCC(=C(c2ccccc2)c2ccccc2)C1C (stereo not given) | 9.31% | –
CN1CCCN=C1/C=C/c1cccs1 | 17.7% | –
CCN1C(=O)c2ccccc2C1Nc1ccc(OCCN2CCCCC2)cc1 (stereo not given) | 13.7% | –
O=C1Cc2cc(Cl)ccc2N1 | -3.15% | –
CCCc1ccc(OCC(=O)N2CCN(C(=O)COc3ccc(CCC)cc3OC)CC2)c(OC)c1 | – | 11.2 µM (active)
CO[C@@]1(NC(=O)CSC[C@@H](N)C(=O)O)C(=O)N2C(C(=O)O)=C(CSc3nnnn3C)CS[C@@H]21 | 19% | –
O=C1CC2(CCCC2)CC(=O)N1CCNCC1COc2ccccc2O1 (stereo not given) | 0.349% | –
COc1ccc2nc(SCc3ncc(C)c(OC)c3C)[nH]c2c1 | -23.5% | –
CC[N+](CC)(CC)CCOC(=O)C(C1CCCC1)C1CCCC1 | -0.418% | –
O=C1c2ccccc2CCc2ccccc21 | -12.7% | –
CCCCCCCCCCCCCC[N+](C)(C)C | – | 10 µM (active)
C[C@H]1C[C@H]2[C@@H]3CCC4=CC(=O)C=C[C@]4(C)[C@H]3C(=O)C[C@]2(C)[C@@]1(O)C(=O)CO | 10.3% | –
CCOC(=O)c1ccc(NC(=O)CN2CCCCC2)cc1 | -0.353% | –
C[C@H](CN1CCCC1)C(=O)c1ccc(C(F)(F)F)cc1 | -21.4% | –
C[C@]12CCC(=O)C=C1CC[C@@H]1[C@@H]2[C@@H](O)C[C@@]2(C)[C@H]1CC[C@]2(O)C(=O)COC(=O)CCC(=O)O | 1.69% | –
Cc1coc2ccccc2c1=O | 0.835% | –
